This note sets out measurements from PubChem BioAssay (Tox21).

Assay [1] in a line: qHTS assay to identify small molecule antagonists of the progesterone receptor (PR) signaling pathway - cell viability counter screen (AID 1346798). Further: series mostly up to about 92 µM; nearly all actives have a fitted effect of over 50% in size. A digest of the protocol: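 CellTiter-Glo luminescence; PR-UAS-bla HEK293T, 3,000 cells/well; compound + R5020, 16 hr, 37C/5% CO2; 30 min RT before read.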
(In qHTS, concentration-response curves come from the screen itself.)

Assay [2] can be described thus: qHTS assay to identify small molecule agonists of the progesterone receptor (PR) signaling pathway - cell viability counter screen (AID 1346799; calls by dose curve; further: nearly all actives have a fitted effect of over 45% in size). In a few lines:
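In parallel with the beta-lactamase readout, cytotoxicity toward PR-UAS-bla HEK293T cells was measured by CellTiter-Glo luminescence following 16 hr compound incubation in 2% charcoal-stripped FBS medium.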

Assay [3] can be described thus: qHTS assay to identify small molecule antagonists of the TGF-beta/Smad signaling pathway - cell viability counter screen (AID 1346824). Further: nearly all actives have a fitted effect of over 50% in size. A digest of the protocol: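 SBE-bla HEK 293T cells, incubated overnight, then compound plus 0.25 ng/mL TGF-beta1 (stock added) for 5 hr at 37 C. Viability was read in the same wells by CellTiter-Glo luminescence after 30 min at room temperature.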

Assay [4] can be described thus: qHTS assay to identify small molecule agonists of the TGF-beta/Smad signaling pathway - cell viability counter screen (AID 1346829). Further: top concentration of the series differs between compounds; nearly all actives have a fitted effect of over 45% in size. A digest of the protocol:
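Here the cytotoxicity of library compounds is measured in SBE-bla HEK 293T cells treated for 5 hr, using CellTiter-Glo added to wells already read for the beta-lactamase reporter.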

A short description of assay [5]: qHTS assay to identify small molecule agonists of the TGF-beta/Smad signaling pathway (AID 1346859; active means well fitted activation curve with a large enough effect in the signal ratio in the repeat runs, not every such curve was filed as active; the % refers to the signal ratio; further: series mostly up to about 77 µM). In a few lines: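 After overnight seeding, SBE-bla HEK 293T cells are dosed with compounds in DMSO and kept 5 hr at 37 C, 5% CO2. LiveBLAzer-type FRET substrate is then applied for 2 hr at room temperature.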
Assay [6] in a line: Human pregnane X receptor (PXR) small molecule agonists, qHTS cell viability counter screen (AID 1346977). Further: nearly all actives have a fitted effect of over 50% in size. In a few lines:
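Viability counter screen: CellTiter-Fluor signal in PXR-Luc HepG2 cells, 24hr compound exposure, 37C, 5% CO2.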

The nature of assay [7]: Caspase-3/7 induction in HepG2 cells by small molecules, qHTS assay (AID 1346978). Further: nearly all actives have a fitted effect of over 15% in size. A digest of the protocol: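 Wild-type HepG2 cells, 2,000/well, settled 5 hr at 37 C and 5% CO2, then compound-treated for 17 hr; caspase-3/7 activity read by luminescent Caspase-Glo 3/7 after 30 min at room temperature.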
Assay [8] is described as follows: Caspase-3/7 induction in CHO-K1 cells by small molecules, qHTS cell viability counter screen (AID 1346979). Further: nearly all actives have a fitted effect of over 35% in size. Further: potency means the concentration at half of the fitted maximal effect. In a few lines:
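Viability readout by fluorescence (CellTiter-Fluor) on wild-type CHO-K1 cells exposed for 16hr at 37C and 5% CO2 to compounds delivered in DMSO; reagent incubated 1hr before reading.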

Assay [9] is described as follows: Caspase-3/7 induction in CHO-K1 cells by small molecules, qHTS assay (AID 1346980). Further: nearly all actives have a fitted effect of over 15% in size. A digest of the protocol:
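Wild-type CHO-K1 cells exposed to compounds for 17hr at 37 C, 5% CO2. Caspase-3/7 activity then measured by Caspase-Glo 3/7 luminescence after 30min at room temperature.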

The nature of assay [10]: Caspase-3/7 induction in HepG2 cells by small molecules, qHTS cell viability counter screen (AID 1346981). Further: series mostly up to about 92 µM; nearly all actives have a fitted effect of over 30% in size. A digest of the protocol:
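Wild-type HepG2 cells (2,000/well) were allowed to settle for 5 hr at 37 C, 5% CO2, then dosed with compounds in DMSO by pin transfer. After 16 hr at 37 C, CellTiter-Fluor was added and fluorescence read 1 hr later.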

Assay [11] has as its target Nuclear receptor subfamily 1 group I member 2 (Homo sapiens) (UniProt O75469). The assay can be described thus: Human pregnane X receptor (PXR) small molecule agonists, qHTS assay (AID 1346982). Further: nearly all actives have a fitted effect of over 35% in size. Further: potency means the concentration at half of the fitted maximal effect. A digest of the protocol: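 PXR-Luc HepG2 cells (CYP3A4 promoter-driven luciferase) were seeded in medium with 5% charcoal-stripped FBS, left 5 hr at 37 C, then exposed to compounds in DMSO for 24 hr. Luminescence was read after ONE-Glo addition.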

Assay [12] shares this target. The assay can be described thus: CYP3A4 induction through human pregnane X receptor (PXR) by small molecules, qHTS assay (AID 1346984). Further: nearly all actives have a fitted effect of over 40% in size. In a few lines: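 DPX-2 cells (HepG2 co-transfected with PXR and CYP3A4 promoter-luciferase) treated with compounds 24 h at 37C; luciferin-IPA CYP3A4 substrate 3uM final added for 3 h, then One-Glo; luminescence read. qHTS format.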

Assay [13] shares this target. The assay can be described thus: Human pregnane X receptor (PXR) activation by small molecules, qHTS assay (AID 1346985). Further: nearly all actives have a fitted effect of over 40% in size. A digest of the protocol:
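DPX-2 cells (HepG2 co-transfected with a PXR response element and a CYP3A4-promoter luciferase construct) were seeded at 2,000 per well, rested 5 hr at 37C, then exposed to DMSO-dissolved compounds for 24 hr. Activation was read as luciferase luminescence.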

Assay [14] addresses Cytochrome P450 2D6 (Homo sapiens) (UniProt P10635). The assay can be described thus: Cytochrome P450 Family 2 Subfamily D Member 6 (CYP2D6) small molecule antagonists: luciferase reporter qHTS assay (AID 1671196). Further: nearly all actives have a fitted effect of over 50% in size. Further: potency means the concentration at half of the fitted maximal effect. A digest of the protocol:
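CYP2D6 enzyme–substrate mix was held with compound for 10 min at room temperature, then NADPH regeneration solution was added and the reaction ran 1 h at room temperature. Luciferin product was detected by luminescence after 20 min with detection reagent.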
On the technique in general: In a reporter assay the amount or activity of a reporter protein is the signal.

Assay [15] concerns the target Cytochrome P450 2C19 (Homo sapiens) (UniProt P33261). The assay can be described thus: Cytochrome P450 Family 2 Subfamily C Member 19 (CYP2C19) small molecule antagonists: luciferase reporter qHTS assay (AID 1671197). Further: nearly all actives have a fitted effect of over 65% in size. Further: potency means the concentration at half of the fitted maximal effect. In a few lines: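 Light output is proportional to CYP2C19 activity: proluciferin substrate is converted to luciferin, then detected by a luciferin detection reagent that also stops the 1 h, 37C NADPH-driven reaction. Ketoconazole serves as positive control.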

In assay [16] the target is Cytochrome P450 2C9 (Homo sapiens) (UniProt P11712). The assay can be described thus: Cytochrome P450 Family 2 Subfamily C Member 9 (CYP2C9) small molecule antagonists: luciferase reporter qHTS assay (AID 1671198). Further: nearly all actives have a fitted effect of over 50% in size. Further: potency means the concentration at half of the fitted maximal effect. In a few lines:
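P450-Glo proluciferin substrate with CYP2C9 enzyme; 10 min RT preincubation, then NADPH regeneration 1 h at 37C; luciferin detection reagent 20 min RT, luminescence in relative luminescence units.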

The target of assay [17] is Progesterone receptor (Homo sapiens) (UniProt P06401). The assay can be described thus: qHTS assay to identify small molecule antagonists of the progesterone receptor (PR) signaling pathway (AID 1346795; active means well fitted inhibition curve with a large enough effect in the signal ratio in the repeat runs, not every such curve was filed as active; the % refers to the signal ratio). A digest of the protocol:
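Fluorescence intensity measured 2 hr after adding beta-lactamase FRET substrate to PR-UAS-bla HEK293T cells that had been co-treated 16 hr with compound and 1 nM R5020 (final concentration) in 2% charcoal-stripped FBS.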

The target of assay [18] is Thyrotropin-releasing hormone receptor (Homo sapiens) (UniProt P34981). The assay can be described thus: qHTS assay to identify small molecule agonists of the thyrotropin-releasing hormone receptor (TRHR) signaling pathway (AID 1346891; calls by dose curve;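 further: HEK293 cells expressing TRHR with calcium dye readout; series mostly up to about 58 µM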). A digest of the protocol: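 Compounds were tested as agonists at 15 concentrations, in triplicate, on TRHR-Hek293 cells; calcium-sensitive dye fluorescence was recorded for 3 min following addition.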
Sequence of Thyrotropin-releasing hormone receptor (Homo sapiens) (P34981 whole entry, looked up): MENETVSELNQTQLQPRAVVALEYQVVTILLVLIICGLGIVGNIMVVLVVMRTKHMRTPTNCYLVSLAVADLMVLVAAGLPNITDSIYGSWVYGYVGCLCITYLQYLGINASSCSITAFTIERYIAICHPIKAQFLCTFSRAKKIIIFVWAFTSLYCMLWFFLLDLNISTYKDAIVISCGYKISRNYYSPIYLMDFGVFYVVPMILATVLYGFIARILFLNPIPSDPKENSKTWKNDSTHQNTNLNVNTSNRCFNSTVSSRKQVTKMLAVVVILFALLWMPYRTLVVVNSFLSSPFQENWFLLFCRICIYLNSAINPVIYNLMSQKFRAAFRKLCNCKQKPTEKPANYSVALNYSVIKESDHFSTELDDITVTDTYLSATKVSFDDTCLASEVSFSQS

“And” between values parts separate entries of the source, which are not always exact repeats. Equal entries are not always repeated. Results filed as inconclusive are left out. More than one record can exist for a structure, and the calls need not agree. The source made the active and inactive calls. Unless noted, the call rests on the fitted dose curve; in most records, active means well fitted curve in the direction sought with a large enough effect in the repeat runs; inconclusive means weak or mixed curves; inactive means no such curve, though single readings can be large; an effect the other way counts as inactive or inconclusive.

Sequence of Cytochrome P450 2C9 (Homo sapiens) (P11712 whole entry, looked up): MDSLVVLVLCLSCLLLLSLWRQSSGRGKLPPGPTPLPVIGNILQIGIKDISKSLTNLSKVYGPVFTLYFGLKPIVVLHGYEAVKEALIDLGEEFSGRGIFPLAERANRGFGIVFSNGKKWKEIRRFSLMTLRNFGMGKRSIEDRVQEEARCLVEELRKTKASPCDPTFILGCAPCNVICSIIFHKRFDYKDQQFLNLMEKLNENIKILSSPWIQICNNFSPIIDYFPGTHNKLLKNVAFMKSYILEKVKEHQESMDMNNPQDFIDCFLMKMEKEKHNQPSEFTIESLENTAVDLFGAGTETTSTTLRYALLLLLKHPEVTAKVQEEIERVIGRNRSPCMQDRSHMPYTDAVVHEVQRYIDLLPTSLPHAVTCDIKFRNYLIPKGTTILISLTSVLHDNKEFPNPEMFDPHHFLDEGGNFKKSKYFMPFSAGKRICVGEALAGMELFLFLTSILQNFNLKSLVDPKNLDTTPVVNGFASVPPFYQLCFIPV
Sequence of Cytochrome P450 2C19 (Homo sapiens) (P33261 whole entry, looked up): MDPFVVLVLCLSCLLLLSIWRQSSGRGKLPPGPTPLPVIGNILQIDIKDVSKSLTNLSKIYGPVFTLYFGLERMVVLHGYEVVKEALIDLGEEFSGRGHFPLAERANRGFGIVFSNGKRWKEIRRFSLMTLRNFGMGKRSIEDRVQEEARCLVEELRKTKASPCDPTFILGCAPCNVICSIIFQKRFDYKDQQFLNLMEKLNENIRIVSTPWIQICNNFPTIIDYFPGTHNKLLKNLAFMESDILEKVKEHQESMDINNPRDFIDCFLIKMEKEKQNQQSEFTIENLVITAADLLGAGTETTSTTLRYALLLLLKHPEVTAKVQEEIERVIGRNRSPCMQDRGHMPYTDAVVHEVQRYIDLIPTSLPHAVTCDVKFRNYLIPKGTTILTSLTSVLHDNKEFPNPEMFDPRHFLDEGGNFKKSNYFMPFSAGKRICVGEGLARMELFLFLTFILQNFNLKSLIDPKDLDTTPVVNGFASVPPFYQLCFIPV
Sequence of Cytochrome P450 2D6 (Homo sapiens) (P10635 whole entry, looked up): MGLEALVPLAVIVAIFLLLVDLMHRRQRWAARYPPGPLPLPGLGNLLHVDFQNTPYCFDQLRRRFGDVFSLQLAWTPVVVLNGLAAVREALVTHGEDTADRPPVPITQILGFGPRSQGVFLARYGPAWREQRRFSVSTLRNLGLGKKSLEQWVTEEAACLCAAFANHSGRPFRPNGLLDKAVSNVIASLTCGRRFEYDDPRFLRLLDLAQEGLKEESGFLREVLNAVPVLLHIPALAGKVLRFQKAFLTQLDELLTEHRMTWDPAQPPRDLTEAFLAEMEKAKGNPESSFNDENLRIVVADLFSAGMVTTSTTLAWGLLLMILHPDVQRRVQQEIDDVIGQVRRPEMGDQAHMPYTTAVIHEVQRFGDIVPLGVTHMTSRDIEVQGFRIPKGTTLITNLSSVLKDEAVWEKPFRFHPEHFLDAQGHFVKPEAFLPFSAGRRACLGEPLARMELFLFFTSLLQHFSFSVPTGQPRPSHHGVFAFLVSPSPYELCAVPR
Sequence of Nuclear receptor subfamily 1 group I member 2 (Homo sapiens) (O75469 whole entry, looked up): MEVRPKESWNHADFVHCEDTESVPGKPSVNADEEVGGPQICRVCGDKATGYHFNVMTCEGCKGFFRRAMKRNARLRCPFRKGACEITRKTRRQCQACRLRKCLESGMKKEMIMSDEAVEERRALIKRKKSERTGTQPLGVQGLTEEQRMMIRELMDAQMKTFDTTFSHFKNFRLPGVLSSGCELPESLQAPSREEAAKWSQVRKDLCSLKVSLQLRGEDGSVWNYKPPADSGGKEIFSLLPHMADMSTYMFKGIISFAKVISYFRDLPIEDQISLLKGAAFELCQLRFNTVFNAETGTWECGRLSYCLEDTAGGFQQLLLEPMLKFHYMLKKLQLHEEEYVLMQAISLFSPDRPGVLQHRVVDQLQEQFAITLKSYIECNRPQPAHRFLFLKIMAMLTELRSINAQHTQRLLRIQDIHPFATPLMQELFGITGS
Sequence of Progesterone receptor (Homo sapiens) (P06401 whole entry, looked up): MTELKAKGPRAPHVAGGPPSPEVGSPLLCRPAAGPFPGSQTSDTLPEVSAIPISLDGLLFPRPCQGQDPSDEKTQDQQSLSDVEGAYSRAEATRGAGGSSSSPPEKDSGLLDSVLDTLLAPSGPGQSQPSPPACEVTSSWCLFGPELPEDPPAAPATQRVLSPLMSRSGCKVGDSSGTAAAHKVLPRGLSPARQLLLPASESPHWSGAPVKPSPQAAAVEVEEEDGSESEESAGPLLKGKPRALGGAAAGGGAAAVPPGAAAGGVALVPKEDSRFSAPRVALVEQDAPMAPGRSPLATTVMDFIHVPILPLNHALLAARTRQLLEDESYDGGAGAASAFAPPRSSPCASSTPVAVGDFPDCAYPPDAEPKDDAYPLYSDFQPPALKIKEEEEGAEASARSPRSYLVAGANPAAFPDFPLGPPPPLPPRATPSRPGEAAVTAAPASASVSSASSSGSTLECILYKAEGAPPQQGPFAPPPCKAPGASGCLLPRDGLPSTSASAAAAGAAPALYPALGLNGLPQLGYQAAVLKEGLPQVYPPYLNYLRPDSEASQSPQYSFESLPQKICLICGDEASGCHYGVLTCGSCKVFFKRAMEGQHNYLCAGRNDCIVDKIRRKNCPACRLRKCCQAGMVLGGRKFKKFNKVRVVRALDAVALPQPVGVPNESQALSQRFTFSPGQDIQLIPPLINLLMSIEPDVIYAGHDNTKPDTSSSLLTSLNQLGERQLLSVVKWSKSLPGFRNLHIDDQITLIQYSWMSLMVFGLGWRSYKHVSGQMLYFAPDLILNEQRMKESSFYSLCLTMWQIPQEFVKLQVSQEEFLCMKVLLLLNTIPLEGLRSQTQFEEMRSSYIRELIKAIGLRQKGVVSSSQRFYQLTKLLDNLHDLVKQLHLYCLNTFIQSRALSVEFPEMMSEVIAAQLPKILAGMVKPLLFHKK

`CCCCCCCCCCC(CO)CCCCCCCC` (stereo not drawn): the Potency entry in [1], in assay [2], in assay [3], in [4], in assay [6] and in [7] was “inactive” throughout. Besides, the Potency entry in assay [8], in [9], in [10], in assay [11], in [12] and in assay [13] was “inactive” each time. For the same molecule, the Potency result in assay [14], in assay [15] and in [16] was “inactive” throughout. The molecule was called inactive in assay [5].

As to `CC(=O)OC(C)C`, the Potency entry in assay [17], in [1], in assay [2], in [3], in assay [4] and in [18] was “inactive” throughout. The Potency result in assay [6], in assay [7], in assay [8], in [9], in assay [10] and in [11] was “inactive” in each case. Besides, the Potency entry in assay [14], in [15] and in assay [16] was “inactive” each time. For the same molecule, in [5], the result was inactive.

As to `Oc1c(Cl)ccc(Cl)c1Cl`, the Potency result in [17], in assay [1], in assay [2], in assay [3], in [4] and in [18] was “inactive” each time. In addition, the Potency result in assay [6], in assay [7], in [8] and in assay [10] was “inactive” in each case. The molecule was called inactive in [5]. Moreover, the Potency in [14] was 71 µM (active); in [15] it was 79.5 µM (active) and inactive; in [16] it was 35.5 µM (active) and 35.6 µM (active).

In the case of `O=C1CCc2ccccc2O1`, the Potency entry in [17], in assay [1], in assay [2], in assay [3], in assay [4] and in [18] was “inactive” in each case. The Potency result in [6], in assay [7], in assay [8], in assay [10], in assay [14] and in assay [16] was “inactive” throughout. The molecule was called inactive in [5]. Besides, the Potency in assay [15] is 31.9 µM (active) and inactive.

Consider `OC[C@@H](O)[C@@H](O[C@@H]1O[C@H](CO)[C@H](O)[C@H](O)[C@H]1O)[C@H](O)[C@@H](O)CO`, for which the Potency result in assay [1], in assay [2], in [3], in assay [4], in [6] and in assay [7] was “inactive” throughout. The Potency result in [8], in assay [9], in [10], in assay [11], in assay [12] and in assay [13] was “inactive” throughout. Also, the Potency entry in assay [14], in [15] and in assay [16] was “inactive” in each case. The call in assay [5] was inactive.

On to `O=C(O)COCCN1CCN(C(c2ccccc2)c2ccc(Cl)cc2)CC1` (stereo not drawn), for which the Potency result in [17], in assay [1], in assay [2], in assay [3], in [4] and in [18] was “inactive” throughout. Further, the Potency entry in assay [6], in assay [7], in assay [8], in assay [10], in assay [11] and in assay [13] was “inactive” throughout. For the same molecule, the outcome in [5] was inactive.

In the case of `C[C@]12CC[C@@H]3c4ccc(O)cc4CC[C@H]3[C@@H]1CC[C@H]2O`, the Potency entry in [3], in assay [4], in assay [18], in assay [6], in [9] and in assay [10] was “inactive” each time. In addition, in assay [14], the Potency result is “inactive”. Besides, in assay [5], the molecule was classed as inactive. For the same molecule, the Potency is 49.4 µM (active) and 54.5 µM (active) in assay [8]; 4.06 µM (active) and 17.8 µM (active) in [15]; 11.4 µM (active) and inactive in assay [16].

Consider `OCCNCCO`, for which the Potency entry in assay [17], in [1], in assay [2], in assay [3], in [4] and in assay [18] was “inactive” in each case. Also, the Potency result in assay [6], in [8], in assay [10], in assay [14] and in assay [15] was “inactive” in each case. In addition, in [5], the molecule was called inactive. In addition, in [11], the Potency was 54.5 µM (active) and inactive.
